Results taken from PubChem BioAssay (NCATS).
Values joined by “and” are separate entries in the source; they are usually repeats but may differ in a detail not shown here. Equal entries are not always repeated. Records with an inconclusive call do not appear. Active and inactive are the calls of the source. Calls come from the whole dose curve; as a rule, active = well fitted curve in the direction sought with a large enough effect; inconclusive = small, poorly fitted or top-dose-only effect, or another doubt; inactive = no such curve, though single readings can be large; an effect the other way counts as inactive or inconclusive.

Legend:
[1] = molecular target: Cellular tumor antigen p53 (Homo sapiens) (UniProt P04637); assay: Primary qHTS for small molecule compounds that upregulate eGFP-tagged delta133p53alpha (in N-terminal) cells. (AID 2060322); conditions: NCI-H358 eGFP-delta133p53alpha fluorescence, 24 h; activation: active compounds read high;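 note: cells pre-induced with doxycycline then dosed without doxycycline; series mostly up to about 56 µM; 0% = DMSO vehicle and 100% = reference activator; nearly all actives have a fitted effect of over 75% in size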
Chain of Cellular tumor antigen p53 (Homo sapiens) (P04637 whole entry, looked up): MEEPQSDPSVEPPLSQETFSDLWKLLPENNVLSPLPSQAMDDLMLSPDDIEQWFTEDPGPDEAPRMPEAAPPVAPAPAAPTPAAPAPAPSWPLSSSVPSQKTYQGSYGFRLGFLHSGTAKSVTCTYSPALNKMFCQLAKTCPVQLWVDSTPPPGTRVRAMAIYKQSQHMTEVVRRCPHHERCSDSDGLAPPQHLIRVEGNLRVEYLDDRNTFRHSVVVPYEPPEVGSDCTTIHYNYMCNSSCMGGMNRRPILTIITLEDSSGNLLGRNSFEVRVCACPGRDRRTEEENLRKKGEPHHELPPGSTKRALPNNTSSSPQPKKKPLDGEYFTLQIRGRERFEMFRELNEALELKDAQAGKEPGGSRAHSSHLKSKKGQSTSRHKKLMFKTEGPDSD
How it was run: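 NCI-H358 cells pre-induced 24 h with 10 ng/ml doxycycline for eGFP-delta133p53alpha, plated dox-free and exposed 24 h at 37C to titrated compounds. Fixed, Hoechst-stained; gated GFP peak intensity by laser scanning cytometry, normalized to DMSO (0%) and 57.5 uM 5-azacytidine (100%).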

[2] = molecular target: Aldehyde dehydrogenase, mitochondrial (Homo sapiens) (UniProt P05091); assay: qHTS for Inhibitors of the Aldehyde Dehydrogenase Family (ALDH2) Primary screen (AID 2061308);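 note: plate controls were vehicle for no effect and reference inhibitor for full effect; nearly all actives have a fitted effect of over 55% in size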
[3] = molecular target: Retinaldehyde dehydrogenase 3 (Homo sapiens) (UniProt P47895); assay: qHTS for Inhibitors of the Aldehyde Dehydrogenase Family (ALDH1A3) Primary screen (AID 2061315);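 note: plate controls were DMSO vehicle for no effect and reference inhibitor for full effect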
[4] = BET inhibitor-based combinations targeting novel dependencies in MECOM-rearranged (r) AML: SET-2 cell line (AID 2202231); conditions: SET-2 AML cells viability, CellTiter-Glo luminescence, 48 h; viability: active compounds read low, concentration not given here; note: nearly all actives have a fitted effect of over 35% in size; note: potency is the fitted concentration of half-maximal effect;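 for viability: plate controls were DMSO treated cells for no effect and wells without cells for full effect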
How it was run: (§1)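 A 48 hr incubation preceded viability reading by CellTiter-Glo, with 15 min room-temperature development. Dose series had 11 points; normalization used DMSO and empty wells; AUC was computed and mean-centered per line as Z-AUC.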

[5] = BET inhibitor-based combinations targeting novel dependencies in MECOM-rearranged (r) AML: OCI-AML3 cell line (AID 2202232); conditions: Potency: OCI-AML3 viability; note: nearly all actives have a fitted effect of over 35% in size; note: potency is the fitted concentration of half-maximal effect
How it was run: as §1

[6] = BET inhibitor-based combinations targeting novel dependencies in MECOM-rearranged (r) AML: MV-4-11 cell line (AID 2202233); note: potency is the fitted concentration of half-maximal effect; nearly all actives have a fitted effect of over 45% in size
How it was run: (§2)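 Each compound is tested in an 11-point concentration series against 500 seeded cells/well for 48 hr. The luminescent viability signal is normalized to DMSO and blank wells, then reduced to AUC and a cell-line-centred Z-AUC.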

[7] = BET inhibitor-based combinations targeting novel dependencies in MECOM-rearranged (r) AML: UCSD-AML1 cell line (AID 2202235); note: nearly all actives have a fitted effect of over 40% in size; note: potency is the fitted concentration of half-maximal effect
How it was run: as §2

[8] = BET inhibitor-based combinations targeting novel dependencies in MECOM-rearranged (r) AML: AML-191 cell line (AID 2202236; note: potency is the fitted concentration of half-maximal effect; nearly all actives have a fitted effect of over 35% in size)
How it was run: as §1

[9] = BET inhibitor-based combinations targeting novel dependencies in MECOM-rearranged (r) AML: HNT-34 cell line (AID 2202234); note: nearly all actives have a fitted effect of over 35% in size; note: potency is the fitted concentration of half-maximal effect
How it was run: as §2

[10] = BET inhibitor-based combinations targeting novel dependencies in MECOM-rearranged (r) AML: AML-194 cell line (AID 2202237; note: nearly all actives have a fitted effect of over 40% in size; note: potency is the fitted concentration of half-maximal effect)
How it was run: as §1

COC(=O)Nc1ccc(-c2nc(N3CCOCC3)c3cnn(C4CCN(Cc5cccnc5)CC4)c3n2)cc1
active: Potency [4] 2.63 µM | Potency [5] 2.63 µM | Potency [6] 1.32 µM | Potency [7] 0.525 µM | Potency [8] 1.86 µM
inactive: activation [1] 9.82% | Potency [2] | Potency [3]

COc1ccc(-c2c(C)nn3c(NCCN4CCOCC4)cc(C)nc23)cc1OC
inactive: activation [1] 7% | Potency [2] | Potency [3] | viability [4] 88.4% | Potency [5] | Potency [7]
active: Potency [9] 20.9 µM

CCC(C)n1ncn(-c2ccc(N3CCN(c4ccc(OC[C@H]5CO[C@](Cn6cncn6)(c6ccc(Cl)cc6Cl)O5)cc4)CC3)cc2)c1=O (stereo not given in full)
active: Potency [5] 6.45 µM | Potency [8] 7.23 µM
inactive: activation [1] 10% and -7.18% and -11.6% | Potency [2] | Potency [3] | viability [4] 101% | Potency [9] | Potency [7] | Potency [10]

Nc1ccc(C(=O)Nc2cccc(-c3nc(N4CCOCC4)c4oc5ncccc5c4n3)c2)cn1
inactive: activation [1] 2.12% | Potency [2] | Potency [3]
active: Potency [4] 16.6 µM | Potency [5] 9.34 µM | Potency [9] 14.8 µM | Potency [7] 9.34 µM | Potency [8] 9.34 µM | Potency [10] 8.33 µM

Cc1ccccc1C(=O)Nc1ccc(C(=O)N2CCCC(O)c3cc(Cl)ccc32)c(C)c1 (stereo not given)
inactive: activation [1] 0.83% | Potency [2] | Potency [3] | viability [4] 88.6% | Potency [5] | Potency [9] | Potency [7] | Potency [10]

CCCOc1ccn2c(C(C)=O)cc(-c3ccccc3S(C)(=O)=O)c2c1
inactive: activation [1] -0.333% | Potency [2] | Potency [3] | viability [4] 93% | Potency [7] | Potency [10]
active: Potency [6] 18.6 µM | Potency [9] 18.6 µM | Potency [8] 18.6 µM
